# Values without a mark were called inactive. Records with an inconclusive call do not appear. The source made the active and inactive calls. Unless noted, the call rests on the fitted dose curve.
# Legend:
# [1] = biological target: Cytochrome P450 1A2 (Homo sapiens) (UniProt P05177); test: p450-cyp1a2 (AID 410); further: potency means the concentration at half of the fitted maximal effect;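 on activity change, negative = inhibition: -100% = full effect of reference inhibitor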
# How it was run: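 Luminescent readout of luciferin formed from Luciferin-ME by human CYP1A2; data normalized against complete inhibition by 57 uM furafylline. Enzyme 20nM, substrate 100uM at Km, 100mM KPO4 buffer, 60 min reaction at room temperature.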
# [2] = Cell Viability - BJ (AID 421); conditions: BJ fibroblast viability, qHTS;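 further: potency means the concentration at half of the fitted maximal effect; cells exposed to compound for 40 hours at 37 °C before readout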
# How it was run: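 Luminescent ATP signal (CellTiter-Glo, 20 min at room temperature) served as the read-out of viable BJ cells after 40 hours of compound treatment. Responses were scaled between DMSO and 100 uM tamoxifen, and AC50 values were obtained by Hill modeling.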
# [3] = Cell Viability - Jurkat (AID 426;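 active means dose-dependent loss of cell ATP signal giving a full or clear fitted curve, ranked by lower potency value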;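 further: potency means the concentration at half of the fitted maximal effect; cells exposed to compound for 40 hours at 37 °C before ATP read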); conditions: qHTS
# How it was run: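 qHTS, 1536-well; Jurkat E6-1, 5000 cells/well, complete medium; cpd 40 hr, 37 °C; CellTiter-Glo 20 min RT; luminescence. AC50 by Hill fit.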
# [4] = Cell Viability - Hek293 (AID 427;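 active means compounds whose dose-response curve shows a full or clear partial loss of cell viability, called from curve shape rather than a numeric limit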;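 further: potency means the concentration at half of the fitted maximal effect; cells exposed to compound for 40 hours at 37 °C before reading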); conditions: qHTS
# How it was run: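 Luminescent ATP read-out (CellTiter-Glo, 20 min RT) after 40 hr compound exposure at 37 °C in complete medium. Signal normalized to DMSO (basal) and 100 uM tamoxifen (100% inhibition); concentration-response fitted with the standard Hill equation to give AC50.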
# [5] = Cell Viability - HepG2 (AID 433); conditions: qHTS;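 further: potency means the concentration at half of the fitted maximal effect; potency for ATP loss meaning cytotoxicity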
# How it was run: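 HepG2 cells, 1500 per well, treated 40 hr at 37 °C in complete medium; viability from intracellular ATP by CellTiter-Glo luminescence. Normalized to DMSO and 100 uM tamoxifen; AC50 from Hill fit of qHTS concentration-response.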
# [6] = Cell Viability - MRC5 (AID 434); conditions: MRC5 lung fibroblast viability, qHTS;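 further: potency means the concentration at half of the fitted maximal effect; cells exposed to compound for 40 hours at 37 °C; potency reflects cytotoxicity seen as loss of intracellular ATP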
# How it was run: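 MRC5 normal human lung fibroblasts (1500/well) were treated with compounds for 40 hr at 37 °C in complete medium, and viable cells were measured as intracellular ATP by CellTiter-Glo luminescence. AC50 came from Hill fits, normalized to DMSO and 100 uM tamoxifen.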
# [7] = Cell Viability - SK-N-SH (AID 435); conditions: SK-N-SH neuroblastoma cell viability qHTS;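 further: potency means the concentration at half of the fitted maximal effect; compound exposure lasted 40 h at 37 °C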
# How it was run: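 SK-N-SH neuroblastoma cells (1500/well) treated 40 h at 37 °C in complete medium; viability read as cellular ATP by CellTiter-Glo luminescence. Normalized to DMSO and 100 uM tamoxifen; AC50 from Hill fits of qHTS concentration-response.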
# [8] = biological target: Lysosomal acid glucosylceramidase (Homo sapiens) (UniProt P04062); test: Glucocerebrosidase-p2 (AID 348; in the data active means potency below about 10 µM; further: potency means the concentration at half of the fitted maximal effect); conditions: purified GBA, blue fluorogenic substrate, 40 min
# How it was run: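 Compounds titrated from 0.6 nM upwards against 0.2 nM enzyme in pH 5.9 citric acid/KH2PO4, taurocholate, tween-20; blue fluorogenic substrate 80 uM, 40 min room temperature, stopped and read Ex 365/Em 440 for AC50.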
# [9] = AP1 Signaling Pathway (AID 357; active means well fitted curve in either direction with a large enough effect, not every such curve was filed as active; further: on the % scale 0 is the no-effect control and ±100 the full control effect)
# How it was run: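 AP-1-bla ME-180 cells with beta-lactamase reporter under AP-1 response element, stimulated with EC50 EGF; compounds titrated, 5 hours at 37 degrees Celsius. CCF4 read at 460/530 nm ratio; positive and negative modulators judged by AC50.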
# [10] = NFAT Signaling Pathway (AID 444; active means well fitted curve in either direction with a large enough effect, not every such curve was filed as active;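 further: carbachol stimulus at about its EC50 of 1 µM final; on the % scale 0 is the no-effect control and ±100 the full control effect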)
# How it was run: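 Jurkat cells carrying an NFAT-driven β-lactamase reporter and co-transfected muscarinic M1 receptor were treated with compound plus carbachol (1 uM final, an EC50 level) for 5 h at 37 °C. CCF4 loading followed for 1 h at RT; 460/530 nm ratio gave %activity.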
# Chain of Cytochrome P450 1A2 (Homo sapiens) (P05177 whole entry, looked up): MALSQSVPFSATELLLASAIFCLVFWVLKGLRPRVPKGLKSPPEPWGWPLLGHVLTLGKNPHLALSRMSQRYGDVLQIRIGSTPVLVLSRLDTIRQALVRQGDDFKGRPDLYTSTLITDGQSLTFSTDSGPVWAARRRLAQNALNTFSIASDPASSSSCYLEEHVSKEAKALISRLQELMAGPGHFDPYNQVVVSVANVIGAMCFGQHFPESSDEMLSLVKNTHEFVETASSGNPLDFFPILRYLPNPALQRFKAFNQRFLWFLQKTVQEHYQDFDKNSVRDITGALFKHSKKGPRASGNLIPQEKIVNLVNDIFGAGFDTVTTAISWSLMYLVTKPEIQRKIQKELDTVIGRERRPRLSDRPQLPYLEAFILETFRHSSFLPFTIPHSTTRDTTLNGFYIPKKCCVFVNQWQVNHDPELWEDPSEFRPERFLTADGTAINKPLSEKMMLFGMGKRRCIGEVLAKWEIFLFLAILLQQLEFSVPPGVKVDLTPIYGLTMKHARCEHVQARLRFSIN
# Chain of Lysosomal acid glucosylceramidase (Homo sapiens) (P04062 whole entry, looked up): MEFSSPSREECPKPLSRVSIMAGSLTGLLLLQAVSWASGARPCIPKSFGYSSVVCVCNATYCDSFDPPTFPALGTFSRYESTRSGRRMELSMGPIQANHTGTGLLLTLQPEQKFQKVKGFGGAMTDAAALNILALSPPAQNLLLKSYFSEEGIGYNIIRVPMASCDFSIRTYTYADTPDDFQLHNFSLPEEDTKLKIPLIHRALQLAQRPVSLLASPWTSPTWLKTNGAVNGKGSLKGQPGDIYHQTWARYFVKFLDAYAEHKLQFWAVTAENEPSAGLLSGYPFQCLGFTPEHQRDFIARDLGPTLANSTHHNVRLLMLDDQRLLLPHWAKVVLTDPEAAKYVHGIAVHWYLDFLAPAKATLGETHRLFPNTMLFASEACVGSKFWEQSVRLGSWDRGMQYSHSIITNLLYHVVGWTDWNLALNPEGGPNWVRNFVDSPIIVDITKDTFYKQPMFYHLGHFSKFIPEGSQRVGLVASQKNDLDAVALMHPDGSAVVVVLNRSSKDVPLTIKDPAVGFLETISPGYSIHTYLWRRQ
structure (smiles),measurement,setting,value
COc1cc(C[C@H]2C(=O)OC[C@@H]2Cc2ccc(OC)c(OC)c2)ccc1O,Potency,[1],31.6 µM (active)
CN(C)CCCn1cc(C2=C(c3c[nH]c4ccccc34)C(=O)NC2=O)c2ccccc21,Potency,[1],7.94 µM (active)
COC(C)=O,Potency,[2],> 92 µM
same,Potency,[3],> 92 µM
same,Potency,[4],> 92 µM
same,Potency,[5],> 92 µM
same,Potency,[6],> 92 µM
same,Potency,[7],> 92 µM
O=C(O)c1cc2ccccc2c(Cc2c(O)c(C(=O)O)cc3ccccc23)c1O,Potency,[8],> 11.4 µM
same,"activity change, negative = inhibition",[9],13.4% [at 7.69 µM]
same,"activity change, negative = inhibition",[1],-4% [at 2.29 µM]
same,"activity change, negative = inhibition",[10],6.69% [at 7.69 µM]
C[C@]12CC[C@@H]3c4ccc(OS(=O)(=O)O)cc4CC[C@H]3[C@@H]1CCC2=O,outcome,[9],inactive
same,outcome,[10],inactive
